NPYLR7 agonist – activates Aedes aegypti NPYLR7 receptor. HEK293T NPYLR7/Galpha15, GCaMP6s calcium fluorescence. activation, % at 10 µM. 270,000 compounds, 0.15% hits; in the data active means activation above about 40%
hcGAS lum – inhibitors of human cGAS. inhibition, % at 12.5 µM. Q8N884. recombinant h-cGAS, ATP depletion, Kinase-Glo luminescence. 290,000 compounds, 0.081% hits
mcGAS inh – inhibitors of mouse cGAS | 160,000 compounds, 0.15% hits | recombinant cGAS, Kinase-Glo ATP depletion luminescence | inhibition, % at 12.5 µM
Target sequence (Q8C6L5 whole entry, looked up): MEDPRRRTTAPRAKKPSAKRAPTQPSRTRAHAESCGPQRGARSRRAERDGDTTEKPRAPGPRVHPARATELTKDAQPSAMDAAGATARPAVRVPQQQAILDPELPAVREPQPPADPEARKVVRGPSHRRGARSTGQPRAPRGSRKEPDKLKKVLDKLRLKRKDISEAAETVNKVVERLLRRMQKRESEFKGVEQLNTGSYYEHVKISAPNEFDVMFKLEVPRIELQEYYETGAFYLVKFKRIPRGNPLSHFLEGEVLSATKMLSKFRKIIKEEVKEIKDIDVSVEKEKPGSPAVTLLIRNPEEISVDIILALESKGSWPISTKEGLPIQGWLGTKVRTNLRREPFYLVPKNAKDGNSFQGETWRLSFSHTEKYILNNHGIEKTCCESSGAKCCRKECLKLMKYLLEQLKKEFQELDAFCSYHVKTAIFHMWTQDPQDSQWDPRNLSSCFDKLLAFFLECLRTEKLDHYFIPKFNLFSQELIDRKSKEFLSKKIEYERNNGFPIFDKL
Large screens that a line does not name were inactive; ! = repeats disagree. This is a sample that favours compounds with a hit; in the whole collection about 0.24% have one here. Unless noted, no stated cut-off is given here; in the data, active means inhibition above about 40%; inactive means the rest.

COc1cccc(CN2COc3ccc4c(c3C2)O/C(=C\c2ccncc2)C4=O)c1	NPYLR7 agonist 66.4
CC1(C)OC2c3ccccc3OC3(C)CCC1CC23 (configuration not stated)	none (no result: mcGAS inh)
COc1ccccc1N1CCN(c2ccc(NC(=O)/C=C/c3ccccc3)cc2C(=O)NCCCN(C)C)CC1	none
Cc1cccc(CN2CCN(c3cccc(Cl)c3)C(=O)C2C)c1 (configuration not stated)	none
C#CCN(Cc1ccco1)C(=O)CC1(c2ccccc2OC)CC(=O)N(C)C1=O (configuration not stated)	none (no result: mcGAS inh)
CC(C)(C(=O)Nc1cnn(CC(F)F)c1)c1ccc(F)cc1	none
CCC(C)n1c(C)c(C)n2c3c(=O)n(CCN4CCCCC4)c(=O)n(C)c3nc12 (configuration not stated)	none (no result: mcGAS inh)
Cc1cc(C=C2Sc3ccccc3N2C)cc(C)[n+]1Cc1ccncc1	NPYLR7 agonist 51
COc1ccc(NC(=O)c2cc3nc(-c4ccc(Br)cc4)cc(C(F)(F)F)n3n2)c(OC)c1	none
CCCN(C(=O)CN1C(=O)NC2(CCCc3ccccc32)C1=O)C1=CCCCC1 (configuration not stated)	none (no result: mcGAS inh)
Cc1ccc(/C=C2\SC(=Nc3cc(C)cc(C)c3)NC2=O)cc1	none
N#CC1C(=N)SC(=N)C(C#N)C1c1cccc(Cl)c1Cl (configuration not stated)	none
CCOC(=O)c1ccccc1N1C(=O)/C(=C\c2ccncc2)N(C)C1=S	none
CCc1cn[nH]c1C1CCCN(C(=O)c2csc(Cc3ccccc3)n2)C1 (configuration not stated)	hcGAS lum 55
Oc1ccccc1C(Nc1ccccn1)c1ccc2cccnc2c1O (configuration not stated)	none (no result: mcGAS inh)
O=S(=O)(NCc1ccccc1)N1CCCCC1c1cccnc1 (configuration not stated)	none (no result: mcGAS inh)
CCOc1cc(/C=C2\C(=N)N3N=CSC3=NC2=O)cc(Br)c1OC(=O)c1ccccc1	NPYLR7 agonist 74 (no result: mcGAS inh)
COC(=O)C1=C(C)N(c2ccc(N(C)C)cc2)C(C)=C(C(=O)OC)C1c1ccc(Cl)cc1	none
N#CC1C(=N)C(C#N)(C#N)C(c2cccs2)C2CSCC=C12 (configuration not stated)	none (no result: mcGAS inh)
C=C(C)COc1ccccc1C(=O)N(C)Cc1ccc(CC)cn1	none (no result: mcGAS inh)
Cc1cccc(NC(=O)CNC(=O)CNCc2ccccc2)c1	none
O=C(NC(c1ccc(Cl)cc1)C1CC1)c1ccco1 (configuration not stated)	none
O=C(NCCC12CC3CC(CC(C3)C1)C2)c1ccc2c(=O)n3c(nc2c1)CCCCC3	none (no result: mcGAS inh)
CN1CCN(C2CC(=O)N(c3ccc(F)cc3)C2=O)CC1 (configuration not stated)	none
COc1ccc2c(c1OC)C(=O)OC2CC(=O)c1ccc([N+](=O)[O-])cc1 (configuration not stated)	mcGAS inh 58
CCOC(=O)/C(C#N)=C1/Sc2ccccc2N1C	none (no result: mcGAS inh)
Cc1sc2ncnc(N/N=C\c3ccccc3O)c2c1C	none (no result: mcGAS inh)
CN1C(=S)N(C2CCCCC2)C(=O)/C1=C\c1ccc2c(c1)OCO2	NPYLR7 agonist 46
O=[N+]([O-])c1cc(C2SCCS2)ccc1Cl	none (no result: mcGAS inh)
Cc1cc(F)ccc1S(=O)(=O)Nc1cc(Cl)ccc1Sc1nncn1C	none
O=C(O[C@@H]1Cc2c(O)cc(O)cc2O[C@@H]1c1ccc(O)c(O)c1)c1cc(O)c(O)c(O)c1	hcGAS lum 49 (no result: mcGAS inh)
CCOc1nc(Cl)c(C#N)c(-c2ccccc2)c1C#N	hcGAS lum 45 (no result: mcGAS inh)
O=C1N=c2ccccc2=C1c1sc(=S)n(-c2ccccc2)c1O	none
O=C(O)c1cc(O)c2c(O)c3c(O[C@H]4O[C@H](CO)[C@@H](O)[C@H](O)[C@H]4O)cccc3c(-c3c4cc(C(=O)O)cc(O)c4c(O)c4c(O[C@H]5O[C@H](CO)[C@@H](O)[C@H](O)[C@H]5O)cccc34)c2c1	hcGAS lum 42.4! (no result: mcGAS inh)
O=C(NCc1ccccc1Cl)c1cc2cn(CC3CCCO3)cc2cn1 (configuration not stated)	none (no result: mcGAS inh)
Cc1ccc(S(=O)(=O)CCC(=O)N(CCN(C)C)c2nc3cc(C)cc(C)c3s2)cc1	none
O=C(O)CCC(=O)c1cccs1	hcGAS lum 48
CCN1CCN(Cc2c(O)ccc3c2O/C(=C\c2cc4cc(Br)ccc4o2)C3=O)CC1	NPYLR7 agonist 79
Cc1occc1-c1nnc(SCc2nc(-c3cccs3)no2)n1C	none (no result: mcGAS inh)
CCOC(=O)C1CCCN(C(=O)c2nn(-c3cccc(C)c3)c(=O)n(Cc3ccc(C(F)(F)F)cc3)c2=O)C1 (configuration not stated)	none
CN1C(=S)N(CCCN2CCOCC2)C(=O)/C1=C\c1ccc2c(c1)OCO2	none
Cc1ccc(-c2nn(CC(=O)NCc3ccc(F)cc3)c(=O)c3nc(C)sc23)c(C)c1	none
Cc1cc2nc3c(=O)[nH]c(=O)nc-3n(C)c2cc1C=O	none (no result: mcGAS inh)
CCCC[n+]1c(C)cc(C=C2Sc3ccccc3N2C)cc1C	NPYLR7 agonist 198 (no result: mcGAS inh)
CCC1CN(C(=O)c2cc(C(C)C)no2)CCC(=O)N1Cc1ccccc1 (configuration not stated)	none
COc1cc(/C=C2\C(=N)N3N=CSC3=NC2=O)ccc1OC(=O)c1cccc(C)c1	none (no result: mcGAS inh)
CC(C)(C)C(=O)Nc1nc(-c2cccc(Br)c2)cs1	none (no result: mcGAS inh)
CC(=O)Oc1c(/C=C(\C#N)C(N)=O)[nH]c2ccccc12	NPYLR7 agonist 51 (no result: mcGAS inh)
O=C1NC(=S)SC1=Cc1c(F)cccc1F	hcGAS lum 42 (no result: mcGAS inh)
Cn1c(=O)[nH]c(=O)c2c1nc(CN1CCOCC1)n2Cc1c(Cl)cccc1Cl	none (no result: mcGAS inh)
N=C1/C(=C/c2cccs2)C(=O)N=C2SC(c3ccccc3)=NN12	hcGAS lum 56 (no result: mcGAS inh)
COc1ccc2o/c(=N\NC(N)=S)c(-c3nc4ccccc4[nH]3)cc2c1	none (no result: mcGAS inh)
N#Cc1cc(C(=O)c2cc(Br)ccc2O)cn(-c2ccccc2Cl)c1=O	none (no result: mcGAS inh)
CN1C(=CC=C2C(=O)CC(C)(C)CC2=O)C(C)(C)c2ccccc21	NPYLR7 agonist 298 (no result: mcGAS inh)
COc1ccc(C(=O)C=Cc2cccc(O)c2)cc1F	none
O=C1/C(=C/c2csnn2)COc2c1ccc(Cl)c2Cl	none (no result: mcGAS inh)
CC1CN(CCNC(=O)c2cncnc2C(C)C)CC(C)O1 (configuration not stated)	none (no result: mcGAS inh)
COC(=O)c1cc(-c2ccccc2)sc1NC(=O)CCCl	none
CCN(CC)C(=O)COC(=O)c1cccc(N2CC(=O)C(c3nc4ccccc4s3)C2=N)c1 (configuration not stated)	none
O=c1[nH]c2cc(Cl)c(Br)cc2o1	mcGAS inh 42
CC1CC2(C)Oc3ccccc3C3OCC1(CO)C(C)C32 (configuration not stated)	NPYLR7 agonist 43
COc1cc([N+](=O)[O-])ccc1NC(=O)CCl	mcGAS inh 70
CCOc1cc(C=C(C#N)S(C)(=O)=O)ccc1OC	none
CC(C)OC(=O)C(C(=O)C(F)(F)F)c1cc(NS(=O)(=O)c2ccc(Cl)cc2)ccc1O (configuration not stated)	NPYLR7 agonist 44 (no result: mcGAS inh)
